# Sampled rows, rich in hits. Any-hit rate of the full collection: about 3%.
# p53null 39C kill: qHTS Screen for Compounds that Selectively Target Cancer Cells with p53 Mutations: Cytotoxicity of p53 Null Cells at the Nonpermissive Temperature; H1299 p53-null (neo) cells, 39C, ATPlite viability, 24 h; Potency, µM (doses to about 46.1 µM), for the others: top-dose activity, negative = cell killing, most hits filed as cytotoxic; 55,000 compounds, 0.97% hits;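 further: potency means the concentration at half of the fitted maximal effect; 0% = DMSO only and -100% = full killing by 100 µM tamoxifen; nearly all actives have a fitted effect of over 50% in size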
#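 H1299 lung cancer cells, p53-null (H1299-neo) or expressing p53 A138V (H1299-p53A138V), were plated overnight at 37C, then exposed to compounds at up to 46 uM for 24 hr at 39C. Viability was read by ATP-based luminescence.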
# PMP22 txn: Cell-based coincidence reporter assay to measure PMP22 gene transcription in S16 Pmp22-F2sN cells - Primary screen; S16 Pmp22-F2sN Schwann cells, FLuc/NLuc coincidence luminescence, 24 h; Potency, µM (titrated, usually from 57.5 µM), without a hit: top-dose activity change, negative = inhibition, usual class: inhibitors; 43,000 compounds, 2% hits; active means clear falling dose curves in both reporters; inconclusive means both reporters move, but less clearly or upward; inactive means either reporter flat; the % is the NLuc reporter signal; further: potency means the concentration at half of the fitted maximal effect; on the % scale 0 is the no-effect control and ±100 the full control effect
#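 qHTS, 1536-well. Cells seeded, compounds added by pin tool, 24 h 37C. Nano-Glo reagent 1 (lysis/FLuc), 10 min RT, read; Stop&Glo, 10 min RT, read NLuc.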
# p53null 32C tox: qHTS Screen for Compounds that Selectively Target Cancer Cells with p53 Mutations: Cytotoxicity of p53 Null Cells at the Permissive Temperature | Potency, µM (series often up to 46.1 µM), without a hit: at the top dose activity change, negative = cytotoxicity, actives largely listed as cytotoxic | 55,000 compounds, 0.62% hits | H1299-neo p53 null cells, ATP luminescence, 24 h, 32C;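 further: potency means the concentration at half of the fitted maximal effect; 0% = DMSO only and -100% = full killing by 100 µM tamoxifen; nearly all actives have a fitted effect of over 55% in size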
#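 AC50 values derive from Hill modelling of qHTS concentration-response data (up to 46 uM) in H1299-neo cells. Cells were treated 24 h at 32C following overnight attachment at 37C; viability was read as cellular ATP.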
# pS6 MEF inh: Acumen qHTS Assay for Inhibitors of the mTORC1 Signaling Pathway in MEF (Tsc2-/-, p53-/-) Cells: Sytravon; Potency, µM (titrated, usually from 38.3 µM), inactives show top-dose activity change, negative = inhibition, hits mostly inhibitors; Tsc2-/- p53-/- MEF, phospho-rpS6 immunofluorescence/PI, 24 h; AID 493208, 2011; 44,000 compounds, 0.78% hits;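 further: potency means the concentration at half of the fitted maximal effect; plate controls were DMSO for no effect and rapamycin for full effect; nearly all actives have a fitted effect of over 50% in size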
#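 Plate MEFs (Tsc2-/-, p53-/-, empty vector) in DMEM/10% FBS; after 24 h add compound, incubate 24 h at 37 degree Celsius; fix in PFA/TX-100, block, stain phospho-rpS6 and 10 uM PI; scan at 488 nm; report % positive cells.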
# OvCa metastasis: Primary qHTS assay for Inhibitors of ovarian cancer metastasis using an organotypic tumor microenvironment (TME) model | 46,000 compounds, 0.1% hits | SKOV3ip1-GFP adhesion/invasion on 3D omental model, fluorescence | AID 1963576, 2024 | Potency, µM (highest dose often 45.8 µM), inactives show at the top dose activity change, negative = inhibition, hits mostly inhibitors;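 further: potency means the concentration at half of the fitted maximal effect; plate controls were DMSO wells for no effect and tomatine positive control wells for full effect; nearly all actives have a fitted effect of over 65% in size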
#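 A 3D layer of primary human omental fibroblasts, mesothelial cells, fibronectin and collagen I, grown 48 hr, received SKOV3ip1-GFP cells in serum-free medium plus compounds at 0.36-46 umol/L. After 2 hr RT and 16 hr 37 C, fixed adherent GFP cells were counted; normalized to DMSO and tomatine.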
# S16 F2sN tox: Cell viability qHTS assay in S16 Pmp22-F2sN cells; S16 Pmp22-F2sN Schwann cells viability, CellTiter-Glo, 24 h; Potency, µM (highest dose often 57.5 µM), for inactives: at the top dose activity change, negative = cytotoxicity, hits mostly cytotoxic; AID 1508642, 2021; 43,000 compounds, 0.48% hits; further: potency means the concentration at half of the fitted maximal effect; on the % scale 0 is the no-effect control and ±100 the full control effect; nearly all actives have a fitted effect of over 65% in size
#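 Used to flag compounds lowering reporter output through toxicity, this quantitative HTS measures ATP-based CellTiter-Glo luminescence in S16 Pmp22-F2sN Schwann cells after 24 h compound exposure at 37C.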
# NLuc saturating: Biochemical NLuc saturation counterscreen for small molecule modulators of PMP22 gene expression - Nano-Glo assay; 690 compounds, 4% hits; Secreted NLuc enzyme (filtered S16 cell medium), Nano-Glo luminescence; shares compounds with PMP22 txn; Potency, µM (series often up to 57.5 µM), without a hit: top-dose activity change, negative = inhibition, usual class: inhibitors; further: potency means the concentration at half of the fitted maximal effect; on the % scale 0 is the no-effect control and ±100 the full control effect
# NLuc Km counter: Biochemical coelenterazine-based NLuc counterscreen for small molecule modulators of PMP22 gene expression - Km assay. shares compounds with PMP22 txn. secreted NLuc enzyme, coelenterazine luminescence, Km conditions. 690 compounds, 5% hits. Potency, µM (top dose mostly 57.5 µM), for inactives: at the top dose activity change, negative = inhibition, hits mostly inhibitors; further: potency means the concentration at half of the fitted maximal effect; on the % scale 0 is the no-effect control and ±100 the full control effect
# FLuc ctr PMP22: Biochemical FLuc counterscreen for small molecule modulators of PMP22 gene expression; shares compounds with PMP22 txn; purified P. pyralis FLuc, luminescence, 10 min; Potency, µM (series often up to 57.5 µM), without a hit: top-dose activity, negative = inhibition, usual class: inhibitors; 690 tested, under 10 active; AID 1508640, 2021; further: % of control where 0% means no effect
# Target sequence (P08659 whole entry, looked up): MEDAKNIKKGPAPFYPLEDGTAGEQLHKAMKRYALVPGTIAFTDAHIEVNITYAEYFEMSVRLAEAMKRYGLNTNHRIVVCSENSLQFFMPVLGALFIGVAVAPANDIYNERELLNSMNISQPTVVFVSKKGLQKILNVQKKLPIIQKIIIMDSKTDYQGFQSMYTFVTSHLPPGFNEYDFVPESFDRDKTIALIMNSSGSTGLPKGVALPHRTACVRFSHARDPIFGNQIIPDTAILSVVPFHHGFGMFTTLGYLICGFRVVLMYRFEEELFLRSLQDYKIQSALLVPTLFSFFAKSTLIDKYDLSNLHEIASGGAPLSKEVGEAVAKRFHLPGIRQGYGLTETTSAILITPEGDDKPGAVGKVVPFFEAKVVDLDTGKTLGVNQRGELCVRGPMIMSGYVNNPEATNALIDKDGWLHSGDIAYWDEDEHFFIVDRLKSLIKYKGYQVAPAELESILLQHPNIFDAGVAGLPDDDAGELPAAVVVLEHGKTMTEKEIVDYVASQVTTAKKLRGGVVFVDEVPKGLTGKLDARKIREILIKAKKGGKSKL
# S16 F2sN tox cnf: Cell viability qHTS assay in S16 Pmp22-F2sN cells - Confirmatory screen; shares compounds with PMP22 txn; S16 Schwann cells viability, CellTiter-Glo ATP luminescence, 24 h; Potency, µM (top dose mostly 57.5 µM), for inactives: at the top dose activity change, negative = viability loss, usual class: cytotoxic; 690 compounds, 7% hits; AID 1508641, 2021; further: potency means the concentration at half of the fitted maximal effect; on the % scale 0 is the no-effect control and ±100 the full control effect
# PMP22 txn conf: Cell-based coincidence reporter assay to measure PMP22 gene transcription in S16 Pmp22-F2sN cells - Confirmatory screen | shares compounds with PMP22 txn | S16 Schwann cells Pmp22-F2sN, dual luciferase, 24 h | Potency, µM (doses to about 57.5 µM), without a hit: top-dose activity change, negative = inhibition, usual class: inhibitors | 690 compounds, 22% hits; active means clear falling dose curves in both reporters; inconclusive means both reporters move, but less clearly or upward; inactive means either reporter flat; the % is the FLuc reporter signal; further: potency means the concentration at half of the fitted maximal effect
# The depositor's hits bear a star; i = inactive; u = inconclusive; x = no result given; [ ] = another dose, or the depositor's remark. Unless noted, the call rests on the fitted dose curve; in most records, active means well fitted curve in the direction sought with a large enough effect; inconclusive means small, poorly fitted or top-dose-only effect, or another doubt; inactive means no such curve, though single readings can be large; an effect the other way counts as inactive or inconclusive.
SMILES,p53null 39C kill,PMP22 txn,p53null 32C tox,pS6 MEF inh,OvCa metastasis,S16 F2sN tox,NLuc saturating,NLuc Km counter,FLuc ctr PMP22,S16 F2sN tox cnf,PMP22 txn conf
NC(N)=Nc1nc(CSCCC(N)=NS(N)(=O)=O)cs1,x,x,x,x,13%,x,x,x,x,x,x
COc1ccc(-n2c(SCc3nc(-c4ccc(C)cc4)no3)nnc2-c2ccncc2)cc1,4%,u,-1%,-2%,i,-10%,x,x,x,x,x
CCc1ccc(-c2nc(CN3CCC(C(=O)NCCc4ccc(C)cc4)CC3)c(C)o2)cc1,8%,u,-3%,-8%,9%,21%,x,x,x,x,x
CC(=O)SC[C@@H](C)C(=O)N1CCC[C@H]1C(=O)N[C@@H](Cc1ccccc1)C(=O)O,x,x,x,x,-4%,x,x,x,x,x,x
CCOC(=O)c1c(NC(=O)COc2ccc(Br)cc2)sc(C(C)=O)c1C,0%,2.1µM*,-3%,3%,-6%,-23%,-3%,3%,-5%,-9%,-6%
CCOc1ccc(Cc2cc([C@@H]3O[C@H](CO)[C@@H](O)[C@H](O)[C@@H]3O)ccc2Cl)cc1,x,x,x,x,-2%,x,x,x,x,x,x
CCc1ccc(CNc2ncc(-c3cccc(OC)c3)n2C)cc1,-21%,u,-19%,13µM*,5.6µM*,u,-9%,-7%,-10%,u,u
COc1ccc(C2=N[C@H](c3ccc(Cl)cc3)[C@H](c3ccc(Cl)cc3)N2C(=O)N2CCNC(=O)C2)c(OC(C)C)c1,x,x,x,x,25%,x,x,x,x,x,x
Cn1nnnc1SCCNCc1cc(Br)ccc1OCc1ccccc1Cl,-2%,16µM*,-19%,-16%,-1%,u,u,u,-24%,-21%,u
CC[C@H](C=C[C@@H](C)[C@H]1CC[C@H]2[C@@H]3CC=C4C[C@@H](O)CC[C@]4(C)[C@@H]3CC[C@]12C)C(C)C,x,x,x,x,1%[23.2 µM],x,x,x,x,x,x
O=C(CSc1nc2nccnc2c(=O)n1CCc1c[nH]c2ccccc12)Nc1ccc(F)cc1,-9%,7µM*,-2%,6%,21%,12%,u,u,-14%,7%,-40%
